# KCNH2 3.1 block = inhibitors of human KCNH2 3.1 potassium channel isoform. U2OS KCNH2 3.1, thallium flux FluxOr; stronger effect = lower value. activity change, % (tested at about 1.8 µM). 0.95% of 340,000 active;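 active means maximum activity change below -70%; inconclusive means maximum activity change from -70% to -50%; inactive means maximum activity change above -50%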;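 further: thallium influx rate constant from kinetic fluorescence after stimulation buffer; on the % scale 0 is the no-effect control and ±100 the full control effect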
#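 U2OS cells transduced with KCNH2 3.1 mutant virus (1.77 x 10^8 /mL, 4 h), plated overnight at 37 C, loaded 45 min with FluxOr dye plus Red40 quencher. Thallium flux rate constant from kinetic reads after stimulation buffer, normalised to controls.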
# MCF10A rereplic = DNA re-replication induction in MCF 10a cells | MCF 10A DNA re-replication, Hoechst nuclear intensity, 48 h | Potency, µM (series often up to 46.1 µM), inactives show at the top dose activity, positive = re-replication, hits mostly activators | 2.9% of 350,000 active; further: potency means the concentration at half of the fitted maximal effect; % of control where 0% means no effect; nearly all actives have a fitted effect of over 50% in size
# KB-V1 MDR tox = kills drug-selected multidrug resistant KB-V1 cells; Potency, µM (doses to about 46.1 µM), usual class: cytotoxic; AID 1347076; KB-V1 MDR cells viability, CellTiter-Glo, 72 h; 3.4% of 400,000 active; further: potency means the concentration at half of the fitted maximal effect; on the % scale 0 is the no-effect control and ±100 the full control effect; nearly all actives have a fitted effect of over 60% in size
#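 Cells of the MDR subline KB-V1 are plated, dosed with compound at multiple concentrations, and incubated 72 h at 37 degrees C; CellTiter-Glo is then added and luminescence read after 10 min.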
# KB-3-1 cytotox = KB-3-1 parental cell cytotoxicity | KB-3-1 viability, CellTiter-Glo ATP luminescence, 72 h | Potency, µM (top dose mostly 46.1 µM), hits mostly cytotoxic | 1.4% of 400,000 active; further: potency means the concentration at half of the fitted maximal effect; on the % scale 0 is the no-effect control and ±100 the full control effect; nearly all actives have a fitted effect of over 60% in size
#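 Cytotoxicity measured as CellTiter-Glo luminescence after 72 h at 37 C. Compound titrations were pinned onto drug-naive KB-3-1 parental adenocarcinoma cells grown in DMEM with 10% FBS, and normalized data fitted to concentration-response curves.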
# SW480 rerep = inducers of DNA re-replication in SW480 colon cancer cells; 1.8% of 340,000 active; AID 624297; Potency, µM (highest dose often 46.1 µM), inactives show at the highest dose re-replication activation, hits mostly activators; SW480 DNA re-replication, Hoechst DNA content imaging, 48 h; further: potency means the concentration at half of the fitted maximal effect; % of control where 0% means no effect; nearly all actives have a fitted effect of over 55% in size
#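 Image-based read-out: total Hoechst fluorescence of nuclei (405 nm excitation, 500-530 nm emission), with hits raising the fraction of high-intensity nuclei. SW480 colon cells incubated 48 hr with compounds at 37 C.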
# KCNH2 WT inh = blocks the wildtype human KCNH2 potassium channel. 0.37% of 340,000 active. activity change, % at 1.84 µM. Q12809. U2OS, BacMam KCNH2, thallium flux FluxOr; stronger effect = lower value;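 active means maximum activity change below -70%; inconclusive means maximum activity change between -70% and -50%; inactive means maximum activity change above -50%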; further: on the % scale 0 is the no-effect control and ±100 the full control effect
# Target sequence (Q12809 whole entry, looked up): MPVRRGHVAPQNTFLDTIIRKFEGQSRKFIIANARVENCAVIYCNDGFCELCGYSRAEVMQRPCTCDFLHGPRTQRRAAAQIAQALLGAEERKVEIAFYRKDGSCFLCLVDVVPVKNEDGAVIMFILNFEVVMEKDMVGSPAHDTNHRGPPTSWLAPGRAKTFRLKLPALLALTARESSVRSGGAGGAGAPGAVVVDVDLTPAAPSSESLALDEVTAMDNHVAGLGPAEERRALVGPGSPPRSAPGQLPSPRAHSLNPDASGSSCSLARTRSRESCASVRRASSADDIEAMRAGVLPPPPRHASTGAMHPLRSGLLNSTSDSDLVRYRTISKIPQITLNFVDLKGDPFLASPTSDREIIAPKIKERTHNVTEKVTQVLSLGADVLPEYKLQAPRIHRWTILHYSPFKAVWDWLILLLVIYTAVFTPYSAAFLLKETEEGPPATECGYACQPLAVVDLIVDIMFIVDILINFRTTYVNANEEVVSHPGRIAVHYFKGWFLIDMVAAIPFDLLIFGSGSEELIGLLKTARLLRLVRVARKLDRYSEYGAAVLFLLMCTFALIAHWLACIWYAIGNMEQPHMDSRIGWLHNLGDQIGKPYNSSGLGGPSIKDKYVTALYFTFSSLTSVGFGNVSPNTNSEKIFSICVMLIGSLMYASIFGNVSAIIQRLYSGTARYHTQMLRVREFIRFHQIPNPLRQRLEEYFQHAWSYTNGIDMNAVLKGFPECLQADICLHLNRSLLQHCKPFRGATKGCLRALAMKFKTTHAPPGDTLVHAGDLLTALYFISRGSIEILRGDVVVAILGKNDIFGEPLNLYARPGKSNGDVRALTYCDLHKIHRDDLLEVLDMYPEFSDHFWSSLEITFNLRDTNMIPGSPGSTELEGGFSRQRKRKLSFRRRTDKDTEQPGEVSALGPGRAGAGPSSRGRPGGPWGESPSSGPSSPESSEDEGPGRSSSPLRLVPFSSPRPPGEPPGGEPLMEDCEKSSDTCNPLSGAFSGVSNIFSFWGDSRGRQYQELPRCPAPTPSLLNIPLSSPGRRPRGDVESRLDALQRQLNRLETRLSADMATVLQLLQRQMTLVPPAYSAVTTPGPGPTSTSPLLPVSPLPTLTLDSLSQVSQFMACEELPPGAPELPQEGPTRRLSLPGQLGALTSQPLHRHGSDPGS
#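 U2OS cells transduced with wild-type KCNH2 virus are loaded with FluxOr dye for 45 min, and thallium flux is measured in kinetic reads before and after stimulation buffer. Rate constants are normalized to DMSO controls.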
# * hit, by the source's call; i = inactive; u = inconclusive; x = not tested or not shown; ! = a repeat was not active; [ ] = remark or other dose. In the library only some 7.6% were active in any assay of this set; here they are far more common. Unless noted, the call rests on the fitted dose curve; in most records, active means well fitted curve in the direction sought with a large enough effect; inconclusive means small, poorly fitted or top-dose-only effect, or another doubt; inactive means no such curve, though single readings can be large; an effect the other way counts as inactive or inconclusive.
SMILES,KCNH2 3.1 block,MCF10A rereplic,KB-V1 MDR tox,KB-3-1 cytotox,SW480 rerep,KCNH2 WT inh
Cc1ccc(C(=O)Nc2ccc(Cl)cn2)cc1,-11.7,22.2%,6.51µM*,u,-4.4%,-15.8
COc1cc2c(cc1OC)C(c1ccc(-c3ccccc3Cl)o1)=NCC2,-2.6,u,i,i,u,10.8
COC(=O)c1cn(C(=O)c2ccc(C)cc2)c2ccccc12,1.7,4.0%,i,i,7.31µM*,x
Cc1cc(C(=O)NNC(=O)CCN2CCN(c3ccccc3)CC2)c2ccccc2n1,9.3,-1.9%,i,u,-1.7%,-5.5
O=C(NCCN1CCOCC1)c1ccc(NC(=O)C2COc3ccccc3O2)cc1 (centres undefined),12.1,-32.4%,i,i,-1.7%,4.1
COc1ccc(C)cc1NC(=O)c1nnn(-c2c(C)cccc2C)c1C,x,x,i,i,x,x
CCN(c1ccccc1)S(=O)(=O)c1ccc(OC)c(NC(=O)C2CCC2)c1,-4.1,18.4µM*,x,x,u,-1.4
O=C(NNC(=O)c1ccc2ccccc2c1O)NC1CCCCC1,-10.5,-15.0%,i,i,-4.6%,-88.1*
COc1ccc(C(=O)N/C(=C\c2cn(C)c3ccccc23)C(=O)N2CCOCC2)cc1,5.0,0.4%,i,i,-2.4%,-0.5
CCC(C)Sc1ccc(-c2nc3ccccn3c2NCc2ccccc2)cc1OC (centres undefined),-7.3,20.6µM*,u,u,-4.0%,-8.8
Cc1oncc1-c1csc(-c2ccccc2)n1,0.8,-2.3%,u,i,-1.5%,16.3
COc1cc(C(O)c2nc(-c3ccccc3OC)cs2)ccc1F (centres undefined),x,x,i,i,x,x
O=C(Nc1ccc(F)cc1)c1cccc(N2C(=O)C3C4CCC(C4)C3C2=O)c1 (centres undefined),9.2,-2.2%,10.3µM*,u,1.2%,-10.6
Cc1ccccc1N1CCN(C(=S)c2ccc([N+](=O)[O-])cc2)CC1,-35.2,8.5%,16.4µM*,i,-0.8%,-1.2
CN1CCN(S(=O)(=O)c2ccc(Cl)s2)CC1,6.8,-0.3%,i,i,-0.9%,-13.1
CCn1c2ccccc2c2cc(CNCc3ccc(OC)cc3OC)ccc21,-46.2,7.31µM*,i,i,u,21.1
Cc1ccc(C(=O)N/C(=C\c2ccc(-c3ccc(Cl)cc3)o2)C(=O)NCCCN(C)C)cc1,u,u,i,u,18.4µM*,-82.8*
COc1cc(CNCCN2CCOCC2)ccc1OCc1ccc(Cl)cc1,-9.6,u,i,u,u,27.9
COc1ccc(OC)c(/C=C/c2ccc3ccccc3[n+]2C)c1,x,x,i,u,x,x
Brc1ccc([C@H]2CN3CCSC3=N2)cc1,-9.6,-2.3%,i,i,-138.8%,0.0
COc1ccc(/C=C/C(=O)N2CCCc3ccccc32)c(OC)c1,8.1,u,i,i,u,-79.0*
Cc1cccc(C)c1Nc1nnc(SCC(=O)NC(=O)c2cccn2C)s1,-10.1,5.2%,i,i,4.4%,-6.3
CCCCn1c(=O)nc2n(-c3ccc(Cl)cc3)c3ccccc3cc-2c1=O,1.4,-5.5%,8.2µM*,i,-3.9%,-5.6
CC1CC(=O)N(CC(=O)Nc2ccc3c(c2)OCO3)c2ccccc2S1 (centres undefined),13.0,2.8%,16.4µM*,u,1.0%,-2.5
COc1cccc(CN(C)CC(=O)Nc2cccc(S(=O)(=O)N(C)c3ccccc3)c2)c1OC,-12.7,u,2.59µM*,u,-1.7%,-6.6
SMILES,KCNH2 3.1 block,MCF10A rereplic,KB-V1 MDR tox,KB-3-1 cytotox,SW480 rerep,KCNH2 WT inh
CC(=O)Nc1ccc(NC(=O)C2CCCN2C(=O)NCc2ccccc2)cc1 (centres undefined),2.2,-4.9%,i,u,-22.6%,-10.7
COc1ccccc1C(=O)Nc1ccnn1C1CCN(C/C=C/c2ccccc2)CC1,-106.7*,-0.8%,i,i,1.0%,-120.6*
COC(=O)c1cccc(Cn2c(Cl)c(/C=N/Nc3ccccc3C)sc2=O)c1,4.1,25.9µM*,u,i,10.3µM*,-0.5
O=C(Nc1ncn[nH]1)c1ccc(Cl)c(S(=O)(=O)N2CCCCCC2)c1,-20.1,19.6%,20.6µM*,i,0.8%,15.9
CCOc1ccc(-n2nc3cc(C)c(N)cc3n2)cc1,-29.3,18.4µM*,i,i,16.4µM*,0.3
COCCn1c(-c2ccc(-c3ccccc3Cl)o2)nc2c1c(=O)[nH]c(=O)n2CC(C)C,22.3,11.6µM*,i,i,u,6.5
COc1ccc(-n2c(C)cc(C(=O)CN3CCCCC3)c2C)cc1,25.2,29.6%,i,i,-77.8%,x
O=C(O)c1ccc(S(=O)(=O)N2CCc3ccccc3C2)cc1,-3.1,-3.6%,i,i,u,-7.1
CCOc1cc(S(=O)(=O)Nc2ccc(CC)cc2)ccc1Cl,3.3,u,14.6µM*,u,2.4%,7.5
Cc1ccc(NC(=O)CN(C)C(=O)COc2ncnc3ccc(Br)cc23)cc1,-37.5,-3.0%,i,u,-11.7%,12.0
Cn1c(SCC(=O)Nc2cc(Cl)cc(Cl)c2)nnc1-c1ccc2nonc2c1,-1.3,18.4µM*,u,i,18.4µM*,8.0
CCCn1nnc(NC(=O)Cc2ccc(Cl)cc2)n1,-11.3,8.2µM*,i,u,-1.7%,-9.6
CS(=O)(=O)c1ccc([C@H](O)[C@H](CF)NC(=O)C(Cl)Cl)cc1,x,-1.6%[20.6 µM],x,x,-8.5%[20.6 µM],x
CCOC(=O)c1c(NC(=O)CSc2ncn[nH]2)sc(C(C)=O)c1C,3.1,-6.2%,i,i,-11.0%,-1.3
COc1ccc(-n2nc(C(=O)NCC(=O)NCCCN3CC(C)CC(C)C3)c3ccccc3c2=O)cc1Cl (centres undefined),-15.2,17.9%,u,i,u,2.5
COC(=O)c1ccc(C2N=C(c3cccs3)CC(c3ccccc3O)N2)cc1 (centres undefined),-11.9,18.4µM*,i,i,u,4.0
COc1ccc(NC(=O)Cn2nnc(C(=O)NCc3cccs3)c2N)cc1,10.2,-0.6%,i,i,4.9%,11.9
COc1ccc(C2CC(c3cccc(C(F)(F)F)c3)=NN2c2ccc(S(N)(=O)=O)cc2)cc1 (centres undefined),-6.3,u,u,u,u,5.5
N=c1c(C(=O)NCc2ccccc2)cc2c(=O)n3ccccc3nc2n1CCCN1CCOCC1,-16.0,3.66µM*,i,u,9.2µM*,-12.3
